Reference: PubChem BioAssay (Tox21)
Records with an inconclusive call do not appear. A call without a number means that no potency is given here. Unmarked numbers belong to inactive results. The source made the active and inactive calls. Calls follow the shape of the dose curve; as a rule, active = well fitted cell-killing curve with a large enough effect in the repeat runs; inconclusive = weak or mixed curves, or effect the other way; inactive = flat fitted curve, though single readings scatter.

Experiments:
[1] = cAMP Responsive Elements (CRE) small molecule antagonists, cell-based qHTS assay: qHTS cell viability counter screen (AID 2060913); also: nearly all actives have a fitted effect of over 40% in size
Summary of the method: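 Cytotoxicity counter screen multiplexed with the CRE-bla antagonist read: HEK293T cells in DMEM with dialyzed FBS and 25 mM HEPES were treated 3 hrs under 0.25 uM final NKH477, then viability measured by CellTiter-Glo luminescence.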

[2] = cAMP Responsive Elements (CRE) small molecule agonists, cell-based qHTS assay: qHTS cell viability counter screen (AID 2060914);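 also: viability read after 3 h of compound exposure; nearly all actives have a fitted effect of over 50% in size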
Summary of the method: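 Cells are seeded and incubated 18 h, treated with compounds in DMSO for 3 h, read for the bla reporter, then given CellTiter-Glo; luminescence is measured after 30 min at room temperature.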

Structure (SMILES)	Potency [1]	Potency [2]	viability change, negative = cytotoxic [1]	activity change, negative = cytotoxicity [2]
CC(C)(O)Cc1ccccc1	inactive	inactive		
CC(=O)N[C@@H](CC(C)C)C(=O)O	inactive	inactive		
CCOC=C(C(=O)OCC)C(=O)OCC	inactive	inactive		
CCOCCn1c(C2CCN(CCc3ccc(C(C)(C)C(=O)O)cc3)CC2)nc2ccccc21	inactive	inactive		
Cc1cc(Cc2ccc(N)c(C)c2)ccc1N	inactive	inactive		
CN1C(=O)CC(c2ccccc2)C1=O (configuration not stated)	inactive	inactive		
O=C(O)c1ccc(O)cc1O	inactive	inactive		
C=CC(C)CCCC(C)(C)O (configuration not stated)	inactive	inactive		
Cc1cc(C)cc([N+](=O)[O-])c1	inactive	inactive		
Cc1cc2nc3c(=O)[nH]c(=O)nc-3n(C[C@H](O)[C@H](O)[C@H](O)CO)c2cc1C	inactive	inactive		
O=C(O)COC(=O)Cc1ccccc1Nc1c(Cl)cccc1Cl	inactive	inactive		
O=S(=O)(O)c1cc(O)c(O)c(S(=O)(=O)O)c1	inactive	inactive		
Cc1ccc(C=O)s1	inactive	inactive		
CCOC(=O)C(C)O (configuration not stated)	inactive	inactive		
OC1CCC(C2CCCCC2)CC1 (configuration not stated)	inactive	inactive		
C[Si](O[Si](C)(C)C)O[Si](C)(C)C	inactive	inactive		
C[C@H](CCC(=O)O)[C@H]1CC[C@H]2[C@@H]3CC[C@@H]4C[C@H](O)CC[C@]4(C)[C@H]3CC[C@]12C	inactive	inactive		
CCCCCCCCCCCCOCCOS(=O)(=O)O	inactive	inactive		
CCCCC(CC)COC(=O)c1ccccc1 (configuration not stated)	inactive	inactive		
CC1(C)COCN1	inactive	inactive		
FC1(F)C(F)(F)C(F)(F)C2(F)C(F)(C1(F)F)C(F)(F)C(F)(F)C1(F)C(F)(F)C(F)(F)C(F)(F)C(F)(F)C12F (configuration not stated)	inactive	inactive		
FC(F)(F)C(F)(F)C(F)(F)C(F)(F)C(F)(F)C(F)(F)C(F)(F)C(F)(F)C(F)(F)C(F)(F)F			10.4% [at 8.39 µM]	-0.902% [at 8.39 µM]
O=C(O)c1ccc(CO)o1	inactive	inactive		
CCN(CC)CC	inactive	inactive		
Cc1ccc(C)c(C)c1	inactive	inactive		
CCCCCCc1ccc(O)cc1O	inactive	inactive		

Structure (SMILES)	Potency [1]	Potency [2]	viability change, negative = cytotoxic [1]	activity change, negative = cytotoxicity [2]
Cc1ccc2c(c1)OCC(=O)CO2	inactive	inactive		
S=C(SSSSSSC(=S)N1CCCCC1)N1CCCCC1			6.65% [at 18.9 µM]	-4.69% [at 18.9 µM]
Nc1ccc2cc(S(=O)(=O)O)cc(O)c2c1	inactive	inactive		
C=CC(C)(CCC=C(C)C)OC(=O)CC (configuration not stated)	inactive	inactive		
Cc1cccc([N+](=O)[O-])c1C(=O)O	inactive	inactive		
Cc1cc(S(=O)(=O)O)ccc1N=Nc1c(O)ccc2ccccc12	inactive	inactive		
C/C=C/c1ccc(OCC)c(O)c1	inactive	inactive		
CO[C@]12C[C@@H](COC(=O)c3cncc(Br)c3)CN(C)[C@@H]1Cc1cn(C)c3cccc2c13	inactive	inactive		
CCCCCCOC(=O)C(C)CC (configuration not stated)	inactive	inactive		
CCN(CC)C(=O)Nc1ccc(OCC(O)CNC(C)(C)C)c(C(C)=O)c1 (configuration not stated)	inactive	inactive		
CCCOC(=O)C(C)O (configuration not stated)	inactive	inactive		
CC1(CO)CN(c2ccccc2)NC1=O (configuration not stated)	inactive	inactive		
Cc1ccc(N)cc1S(=O)(=O)O	inactive	inactive		
CCCCOCCOCCOC(C)=O	inactive	inactive		
CC[C@]12CCCN3CCc4c(n(c5ccccc45)C(=O)C1)[C@@H]32	inactive	inactive		
Cc1ccc(S(=O)(=O)NC2CCCCC2)cc1	inactive	inactive		
O=P(O)(O)OCC(O)CO (configuration not stated)	inactive	inactive		
Cc1c(C)c2c(c(C)c1OC(=O)CCC(=O)O)CC[C@@](C)(CCC[C@H](C)CCC[C@H](C)CCCC(C)C)O2	inactive	inactive		
CCCCCCCCCCC=O	inactive	inactive		
O=C(O)C1=NN(c2ccc(S(=O)(=O)O)cc2)C(=O)C1	inactive	inactive		
FC(F)(F)C(F)(F)C(F)(F)C(F)(F)C(F)(F)C(F)(F)C(F)(F)C(F)(F)Br	inactive	inactive		
CCCCCCCCCCCCSC	inactive	inactive		
O=C(Nc1cccc2c(=O)cc(-c3nn[nH]n3)oc12)c1ccc(OCCCCc2ccccc2)cc1	inactive	inactive		
CC(C)CC(=O)OCc1ccccc1	inactive	inactive		
C=C(C)C(=O)OCCOc1ccccc1	inactive	inactive		
